For 40 compounds, Potency results are on record in PubChem BioAssay (NCATS).

Each structure is given as a SMILES string. Inconclusive results are not listed. Where a call stands in place of a potency, no number is given. The source made the active and inactive calls. Calls come from the whole dose curve; as a rule, active = well fitted inhibition curve with a large enough effect; inconclusive = small, poorly fitted or top-dose-only effect; inactive = flat fitted curve, though single readings scatter.

In this assay the target is Calcium and integrin-binding protein 1 (Homo sapiens) (UniProt Q99828). Put plainly: Primary qHTS for Identification of Calcium Integrin Binding Protein 1 (CIB1) Competitor (AID 1508620). Note: top concentration of the series differs between compounds. The conditions noted are these: CIB1-GST / FITC-alphaIIb peptide fluorescence polarization; series mostly up to 114 µM. An outline of the steps: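 Fluorescence polarization competition: GST-tagged CIB1 (1 uM final) preincubated with compound 15 min at room temperature, then FITC-labelled alphaIIb peptide (100 nM final) added. After 15 min at room temperature, polarization read at Ex 480/Em 540.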
Chain of Calcium and integrin-binding protein 1 (Homo sapiens) (Q99828 whole entry, looked up): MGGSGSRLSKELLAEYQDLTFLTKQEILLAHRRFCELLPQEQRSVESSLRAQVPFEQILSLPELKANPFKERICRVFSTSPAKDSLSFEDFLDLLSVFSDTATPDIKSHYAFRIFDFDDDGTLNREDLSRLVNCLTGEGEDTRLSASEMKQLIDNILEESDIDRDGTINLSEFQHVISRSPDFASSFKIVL
A general note: In qHTS, concentration-response curves come from the screen itself.
In the case of `CCOc1cccc(-c2cc(-c3n[nH]c(=S)n3CC)c3ccccc3n2)c1`, the Potency entry is “inactive”.
`Cc1cccc([S+](=O)([O-])NC2CCN(C#N)CC2)c1`: the Potency entry is “inactive”.
For `Cc1ccc2nc3sc(C(=O)N4CCC(C(N)=O)CC4)cc3cc2c1`, the Potency entry was “inactive”.
Under `Cc1cccc(C(=O)NCC(=O)OC(C(=O)Nc2cc(C(F)(F)F)ccc2Cl)c2ccccc2)c1` (stereo not given) stands “inactive”; under `Cc1nnc(-c2cnn(C)c2N)o1`, “inactive”; under `CC(=O)c1ccc(N2CCN(S(=O)(=O)c3ccc4[nH]c(=O)oc4c3)CC2)cc1`, “inactive”.
`O=C(Nc1cc(Cc2ccccc2)ccn1)c1ccc(-c2cccc([N+](=O)[O-])c2)o1`: the Potency result was “inactive”.
Turning to `COc1ccc(-c2no[n+]([O-])c2C#N)cc1`, the Potency entry is “inactive”.
Turning to `COc1ccc(-c2nnc(NC(=O)Nc3ccc4ccccc4c3)s2)cc1OC`, the Potency result is “inactive”.
The same measure for `c1nc(NCC2CCCCC2)c2cc(-c3ccc4c(c3)OCO4)ccc2n1`: “inactive”; for `N=c1c2c(ncn1-c1ccccc1)Oc1ccc3ccccc3c1C2c1ccc2c(c1)CCO2` (stereo not given): “inactive”; for `N#Cc1cc(NC(=O)Nc2nnc(-c3ccncc3)s2)ccc1Br`: “inactive”.
As to `COc1ccc(C(=O)N(Cc2ccccc2)Cc2ccc(OC)c(COc3ccc(NC(C)=O)cc3)c2)c(O)c1`, the Potency entry was “inactive”.
Turning to `O=C(Nc1ncc(Cc2ccc(C(F)(F)F)cc2)s1)c1ccc(-c2ccccc2)o1`, the Potency entry is “inactive”.
With `Cc1ccc(OCCn2c(CCNC(=O)CCc3ccc(N)cc3)nc3ccccc32)cc1`, the Potency result is “inactive”.
Under `O=C(CNC(=O)c1ccccc1Cl)OC(C(=O)Nc1cc(C(F)(F)F)ccc1Cl)c1ccccc1` (stereo not given) stands “inactive”.
As for `CCc1cccc(CC)c1OCc1cc(C2Nc3ccccc3C(=O)N2Cc2ccco2)ccc1OC` (stereo not given), the Potency entry was “inactive”.
Under `CN(Cc1ccco1)c1ncnc2ccc(-c3ccc4c(ccn4C)c3)cc12` stands “inactive”; under `O=C(NC1CCCc2c1cnn2-c1ccc(F)cc1F)c1ccc(C2(C(F)(F)F)N=N2)cc1` (stereo not given), “inactive”; under `c1coc(-c2ccc3ncnc(NCc4cccs4)c3c2)c1`, “inactive”.
Under `Cc1ccc(-c2ccc(CNc3nc(-c4ccccc4C(C)C)ncc3F)cc2)cn1` stands “inactive”; under `COc1cc(NS(=O)(=O)c2ccc(C)cc2)c2ncccc2c1`, “inactive”.
Regarding `O=S(=O)(Nc1nc(-c2ccccc2C(F)(F)F)nc2ccccc12)c1ccc(Br)cc1`, the Potency entry was “inactive”.
Turning to `COC(=O)c1cc2c(s1)c1cnn(Cc3ccccc3F)c(=O)c1n2C`, the Potency entry was “inactive”.
With `Cc1ccnc(NC(=S)N2CCC(Nc3cccc(C(F)(F)F)c3)CC2)c1`, the Potency result was “inactive”.
Consider `COc1ccccc1NC(=O)C(OC(=O)CNC(=O)c1ccccc1)c1ccccc1` (stereo not given), for which the Potency result was “inactive”.
Take `COC(=O)c1ccc(-c2c(NC(C)=O)sc3c2CCNC3)cc1`: the Potency result is “inactive”.
In the case of `Fc1ccccc1-c1ccc(Nc2nc(-c3ccncc3)nc3ccccc23)cc1F`, the Potency result is “inactive”.
For the compound `CC(=O)Nc1sc2c(c1-c1ccc(Cl)cc1)CCNC2`, the Potency result was “inactive”.
Under `Cc1ccnc(NC(=S)N2CC3CN(c4cccc(C(F)(F)F)c4)CC3C2)c1` (stereo not given) stands “inactive”; under `COc1ccc(Cn2ncc3c4sc(C)cc4n(C)c3c2=O)cc1F`, “inactive”.
The same measure for `CN(C)c1cccc(NS(=O)(=O)c2ccc(NC(=O)Cc3ccc(Cl)c(Cl)c3)cc2)c1`: “inactive”.
Turning to `Cc1scc2c1C(=O)NS2(=O)=O`, the Potency result is “inactive”.
On to `Cc1cc(C)nc(NC(=S)N2CCN(C3=Nc4ccccc4Oc4ccccc43)CC2)c1`, for which the Potency result is “inactive”.
Take `N=c1c2c(ncn1-c1ccccc1)Oc1ccc3ccccc3c1C2c1ccc2c(c1)OCCO2` (stereo not given): the Potency entry was “inactive”.
Take `O=S1(=O)N=C(Sc2cccc3cccnc23)c2ccccc21`: the Potency entry was “inactive”.
As for `Cc1cc(-c2nnc3n2CCCCC3)c(C)n1-c1ccncc1`, the Potency entry is “inactive”.
On to `Cc1cc(C)nc(NC(=S)N2CCN(c3cnccn3)CC2)c1`, for which the Potency result was “inactive”.
Regarding `CC(=O)c1ccccc1-c1ncc(C)c(NCC2CCN(c3cccnc3)CC2)n1`, the Potency result was “inactive”.
On to `Oc1ccc(COc2cccc3ccccc23)c2cccnc12`, for which the Potency result was “inactive”.
